Several values for one entry are separate records, joined by “and”; a condition that tells them apart may be missing. Identical values can stand only once. About 83,000 compounds went through this panel and 20% of them were active in at least one assay; those are over-represented in the sample as a whole.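 For each line, cells grew in 96-well plates with the test compound present at a single concentration for 48 hours.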 Activity calls are given as the source filed them.

Consider 40 compounds from PubChem BioAssay (NCI).

For this experiment, the system named is MCF7 breast. The experiment can be described thus: NCI-60 one-dose screen, 48 h (100 = growth as untreated, 0 = no growth, -100 = all killed). As to conditions: 10 µM unless noted. As for the experimental part: Growth inhibition of the MCF7 human tumor cell line is measured as a screen for anti-cancer activity. Cells are grown in 96 well plates and exposed to the test compound for 48 hours. Compounds are tested at a single concentration, which is 10^-5 M for most compounds. The reported endpoint is percent growth (GI% or GIPRCNT), where numbers from 0 - 100% represent growth inhibition, and numbers from -100% - 0 represent cell death. For example, a value of 40 represents 60% growth inhibition. A value of 0 means no net growth occurred over the course of the experiment. A value of -40 indicates 40% of cells at the beginning of the experiment died by the end of the experiment. A value of -100 means all cells are dead at the end of the experiment.
NCI-60 Human Tumor Cell Lines Screen was performed using the standard one-dose NCI protocol, which is described in more detail at https://dtp.cancer.gov/discovery_development/nci-60/default.htm.
Compounds with GIPRCNT values below 10 were considered active. Activity score was based on GIPRCNT using the following formula: […]
Score is 0 for GIPRCNT values of 100 or above, 50 for GIPRCNT values of 0, and 100 for GIPRCNT values of -100.
Regarding `CN(C)c1ccc(C(=C2C=CC(=[N+](C)C)C=C2)c2ccc(N(C)C)cc2)cc1`, the growth was -71.6% (active). Take `CN(C)c1ccc(/C=C/c2sc3ccc4ccccc4c3[n+]2C)cc1`: the growth is -9.73% (active). The result for `N=C(N)Sc1cccc[n+]1[O-]` reads 14.6% (inactive); that for `C/C(=N\NC(=S)N1CC2CCC(CC2)C1)c1ccccn1`, 13.3% (inactive). The result for `c1ccc(C2NCCNC2c2ccccc2)cc1` (stereo not given) reads 103% (inactive); that for `CC(C)(C)c1ccc(O)c(Br)c1`, 95.3% (inactive); that for `O=C(/C=C/c1ccccc1)CCC1C(=O)c2ccccc2C1=O`, 48% [100 µM] (inactive) and 57.5% [100 µM] (inactive).

`Cc1cc(O)c2c(c1)C(=O)C(c1c(C)cc3c(c1O)C(=O)C1OC1C3=O)=CC2=O` (stereo not given): the growth is -64.5% [100 µM] (active) and -90% [100 µM] (active).

Turning to `CC(C)c1ccc(Nc2n[nH]c(=S)s2)cc1`, the growth was 101% (inactive). Take `COc1ccc(NC(=O)/C(=C/N2C(=O)/C(=C/c3ccc(OC)c(OC)c3)NC2=S)C(C)=O)cc1`: the growth is 40.9% (inactive). Under `CN(C)c1ccc(C(C#N)(c2ccccc2)c2ccc(N(C)C)cc2)cc1` stands 39.9% (inactive). On to `Oc1c(Cl)cc(Cl)cc1C(c1cc(Cl)cc(Cl)c1O)C(Cl)(Cl)Cl`, for which the growth is 4.85% (active).

Consider `CN(C)CCSC1=Nc2ccc(Cl)cc2C(c2ccccc2Cl)N(C)C1` (stereo not given), for which the growth was 27.8% (inactive). For the compound `CCC[CH2][Sn]1([CH2]CCC)[O]C2C(CO)OC(n3ccc(N)nc3=O)C2[O]1` (stereo not given), the growth was -92.2% (active). Under `CCCCCCCCCCCC[n+]1ccccc1` (tested in a mixture with another compound) stands 2.79% (active); under `CCOC(=O)/C(=C\c1ccc2ccccc2c1)P(=O)(OCC)OCC`, 15.3% (inactive); under `O=C(C[P+](c1ccccc1)(c1ccccc1)c1ccccc1)c1ccccc1`, 90.6% (inactive). Under `Cc1cc2cccnc2c2ncccc12` stands 3.96% (active); under `O=C(CBr)c1ccc(OC(=O)c2ccccc2)cc1`, 92.5% (inactive); under `NC(=S)N/N=C/c1ncccc1O`, 6.89% (active). `CN1CSC(=S)N(Cc2ccccc2)C1`: the growth is 33.5% (inactive). On to `CCCC[n+]1c(/C=C\c2c(OC)cc(OC)cc2OC)ccc2ccccc21`, for which the growth was 4.3% (active).

For `Cc1cc(I)nc2ccccc12`, the growth was 101% (inactive). Under `CC(C)(C)CC(C)(C)c1ccc(OCCOCCSC(=N)N)cc1` stands 4.55% (active); under `CCCCCCCCCCCCCCCCCC[S+](C)CC` (stereo not given), 36.3% (inactive); under `Cc1cccc2c(N)c3ccccc3nc12`, 5.35% (active). The result for `Cc1ccc(/C=C2\CNC/C(=C\c3ccc(C)cc3)C2=O)cc1` reads 1.76% (active); that for `CC1(C)OCC(COC(c2ccccc2)(c2ccccc2)c2ccccc2)O1` (stereo not given), 100% (inactive). Regarding `CC1(O)CCCCCC1`, the growth is 96.8% (inactive). Under `O=C(c1ccccc1)C(Br)C(Br)c1ccccc1` (stereo not given) stands 31.3% (inactive).

Take `C=C(CO)C(=O)OC1CC(=C)C2CC(O)C(C)C2C2OC(=O)C(=C)C12` (stereo not given): the growth was 73.2% [100 µM] (inactive) and -86.7% [100 µM] (active). As for `COC(=O)C(=[N+]=[N-])C(=O)c1ccc([N+](=O)[O-])o1`, the growth is 65.1% (inactive).

`C[C@@H]1CCC([C@@H](C)[C@H]2CC[C@H]3[C@@H]4CC[C@H]5C[C@@H](O)CC[C@]5(C)[C@H]4CC[C@]23C)=NC1`: the growth was 8.1% [100 µM] (active) and -46.7% [100 µM] (active). In the case of `CCC1C[N+]2=C(c3cc(OC)c(OC)cc3CC2)c2c1cc1n2CCc2cc(OC)c(OC)cc2-1` (stereo not given), the growth was 9.71% (active).

With `Cc1cc(C)c([I+]c2c(C)cc(C)cc2C)c(C)c1`, the growth is -53.7% (active). Under `CC1=CC[C@@H]2[C@@H](CC[C@@]2(C)O)C(C)(C)[C@H]1CC[C@@H]1[C@@]2(C)CCC(=O)C(C)(C)O[C@@H]2CC[C@]1(C)O` stands -36.8% [100 µM] (active) and -100% [100 µM] (active); under `O=C(c1ccccc1)C(O)C(Br)(CBr)c1ccccc1` (stereo not given), 81.5% (inactive). For the compound `CC1(C)CCC[C@]2(C)[C@@H](C=O)C(C=O)=CC[C@@H]12`, the growth was -13.9% [100 µM] (active) and -1.67% [100 µM] (active). The result for `Cc1ccc(Nc2ccc(O)c3c2C(=O)c2c(O)ccc(Nc4ccc(C)cc4)c2C3=O)cc1` reads 98% (inactive); that for `O=C(O)c1cccc2cccc(-c3c4ccc(=O)c(O)c-4oc4c(O)c(O)ccc34)c12`, 101% (inactive).
